In PubChem BioAssay AID1481 (The Scripps Research Institute Molecular Screening Center, 2009):
Where “and” joins values, the source holds several entries; their conditions need not be identical. Identical values can stand only once. About 920 (0.42%) of roughly 220,000 compounds were called active. No stated cut-off is given here; in the data, active means inhibition above about 15%; inactive means the rest. The list comes from a sample in which actives are over-represented; it also holds similar structures and randomly drawn compounds.

Molecular target: Transitional endoplasmic reticulum ATPase (Homo sapiens) (UniProt P55072)
Assay: inhibitors of human p97 ATPase, primary screen, biochemical (AID 1481);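 further: 0% = DMSO vehicle and 100% = wells lacking enzyme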
Conditions: recombinant p97 ATPase, Kinase-Glo ATP luminescence, 3 h; at 8 µM; hits give high values

Transitional endoplasmic reticulum ATPase (Homo sapiens), sequence (P55072 whole entry, looked up): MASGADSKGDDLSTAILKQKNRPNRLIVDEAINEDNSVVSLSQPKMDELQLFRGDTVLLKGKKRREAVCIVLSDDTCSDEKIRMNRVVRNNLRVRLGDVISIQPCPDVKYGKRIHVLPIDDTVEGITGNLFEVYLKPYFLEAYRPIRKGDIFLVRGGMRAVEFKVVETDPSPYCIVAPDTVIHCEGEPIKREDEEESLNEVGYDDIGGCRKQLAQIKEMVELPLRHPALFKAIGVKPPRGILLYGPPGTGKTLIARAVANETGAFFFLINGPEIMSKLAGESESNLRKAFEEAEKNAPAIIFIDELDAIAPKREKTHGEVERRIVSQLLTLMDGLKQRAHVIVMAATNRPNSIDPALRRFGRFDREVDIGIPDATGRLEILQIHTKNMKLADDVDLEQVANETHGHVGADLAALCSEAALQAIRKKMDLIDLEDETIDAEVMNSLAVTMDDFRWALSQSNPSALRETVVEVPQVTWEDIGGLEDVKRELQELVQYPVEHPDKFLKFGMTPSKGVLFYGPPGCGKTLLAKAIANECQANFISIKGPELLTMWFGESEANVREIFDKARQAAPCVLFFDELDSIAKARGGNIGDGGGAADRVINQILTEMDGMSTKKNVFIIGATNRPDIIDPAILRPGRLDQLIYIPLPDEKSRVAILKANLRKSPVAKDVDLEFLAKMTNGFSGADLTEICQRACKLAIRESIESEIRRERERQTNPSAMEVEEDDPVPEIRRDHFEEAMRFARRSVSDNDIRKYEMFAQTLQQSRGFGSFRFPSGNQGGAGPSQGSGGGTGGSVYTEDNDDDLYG

inhibition, active:
[O-][n+]1onc2c1CCc1[nH]c(-c3ccccc3)nc1-2 37.3%, O=[N+]([O-])c1cc(Cl)cc(/C=N/NC(=S)Nc2cc(S(=O)(=O)N3CCOCC3)ccc2Cl)c1O 14.6%, CC(C(=O)O)n1cnc2sc3c(c2c1=O)CCCC3 (stereo not given) 19.5%, COc1ccc(CS(=O)/C(Cl)=C(/Cl)C(=O)Nc2ccc(OC)nc2)cc1 (stereo not given) 22%, COc1ccc2c(c1)C(=C(C#N)C#N)C(=O)N2CCc1ccccc1 20.6%, O=C(/C=C/c1ccc(Cl)c([N+](=O)[O-])c1)c1ccc(O)cc1 19.3%, NC(N)=N/N=C/c1ccc(OCc2ccc(Cl)cc2Cl)cc1 17.6%, CCC(C)NC(=O)CSC1=Nc2ccccc2C2=NC(CCC(=O)NCc3ccco3)C(=O)N12 (stereo not given) 18.7%, CCN(c1ccccc1)S(=O)(=O)c1ccc(N)cc1 21.5%, O=C(NNC(=S)Nc1ccccc1)c1cccc(S(=O)(=O)N2CCOCC2)c1 15.6%, O=C(Nc1ccccc1Cl)/C(Cl)=C(\Cl)S(=O)c1ccccc1 (stereo not given) 20%, COc1ccccc1C(=O)Nc1nc2nc(-c3ccccc3)cc(=O)n2[nH]1 14.8%, Cc1cc(C)c2cc(CN(Cc3nnnn3Cc3ccc(F)cc3)C3CCCC3)c(=O)[nH]c2c1 28.6%, CC1CCCN(C(C(=O)Nc2ccc(C(C)C)cc2)c2ccc3c(c2)OCO3)C1 (stereo not given) 15.3%, N#Cc1c(N2CCCCC2)nc(N)c2c(N)nc(SCC(=O)O)cc12 53.6%, Cc1ccc2c(c1)NCC(C(=O)NC1CCC(C)CC1)O2 (stereo not given) 18.4%, COc1ccc(Cl)cc1C(=O)NNC(=O)c1nc2nc(C)cc(C)n2n1 23.2%, COc1ccccc1C1C(C#N)=C(N)Oc2c1c(-c1ccccc1)nn2-c1ccccc1 (stereo not given) 27.6%, CCOC(=O)N1CCC(c2cc(=O)n(-c3ccccc3)[nH]2)CC1 23%

inhibition, inactive:
Nc1nc(SCC(=O)NN(c2ccccc2)c2ccccc2)n[nH]1 -5.25%, CCCc1nc2c(c(=O)c3ccccc3n2C)c(=O)n1-c1cc(C)cc(C)c1 1.03%, COCCNc1nc2nonc2nc1N(C)Cc1ccc(C)cc1 -0.9%, Cc1ccccc1-n1c(C)cc(/C=C2\NC(=O)NC2=O)c1C -1.59%, O=C(CC1N=C2c3ccccc3N=C(SCc3ccccc3Cl)N2C1=O)NCc1ccco1 (stereo not given) 2.64%, CCOC(=O)C(C)n1cnc2sc(C)c(C)c2c1=O (stereo not given) -1.18%, Cc1c(NC(=O)CN2C(=O)C(=O)N(Cc3ccccc3)C2=O)c(=O)n(-c2ccccc2)n1C 1.04%, C=CCNC(=O)CSc1nc2scc(-c3ccco3)c2c(=O)n1CC=C 6.86%, COc1ccc(CCNC(=O)CCCCn2c(=O)[nH]c3ccccc3c2=O)cc1OC 4.64%, COc1nc(N(C)C)nc(N2CC(=O)N(CCNS(=O)(=O)c3ccc(C)cc3)C2=N)n1 5.1%, Fc1ccccc1/C=C1\CCCC2=C1Nc1ncnn1C2c1ccccc1F (stereo not given) 3.82%, Cn1c(=O)c2c(-c3cccc(Br)c3)c(C#N)c(N)nc2n(C)c1=O 0.09%, Cc1nc(-c2ccccc2)sc1-c1nnc(C2CC2)o1 -11.7%, O=C(NCCCO)/C(=C\C=C\c1ccccc1)NC(=O)c1ccccc1Cl 6.57%, O=C(Nc1cccc(F)c1)c1coc(=O)c(Br)c1 -1.08%, O=C(COC(=O)c1c2c(nc3ccccc13)/C(=C\c1cccs1)CCC2)Nc1ccccc1Cl -4.57%, Cc1nc2cccnc2nc1C 5.4%, O=C1N=C(N2CCc3ccccc3C2)S/C1=C\c1ccc(O)cc1 0.81%, CCOc1ccc(/C=N/Nc2nncc(-c3ccccc3)n2)cc1OC 0.88%, COC(=O)Cn1nc(-c2ccccc2)c2cc(Cl)ccc21 -5.36%, Cc1ccc(C(O)P(=O)(OC(C)C)c2ccc(N(C)C)cc2)cc1 (stereo not given) 0.27%, C=CCOc1c(Br)cc(/C=N\n2nnnc2N)cc1OC -2.19%, O=C(c1nnc(-c2ccc(Cl)cc2)o1)C1CCCC1 -6.78%, COc1ccccc1-n1c(-c2cc(-c3ccco3)[nH]n2)n[nH]c1=S 6.44%, C=CCn1c(SCc2csc(C)n2)nc2scc(-c3ccc(C)o3)c2c1=O 3.29%, Cc1ccc2nc(-c3ccc(NC(=O)c4cccnc4)cc3)oc2c1 -7.59%, COc1cc(/C=C2/C(=O)NN(c3ccc(F)cc3)C2=O)cc([N+](=O)[O-])c1O 6.04%, COc1ccc(C(C(=O)NC2CCCCC2)N(C(=O)CCl)c2ccccc2Cl)cc1 (stereo not given) -0.41%, O=C(/C=C/c1ccc(Cl)c([N+](=O)[O-])c1)c1cccnc1 -0.11%, Cc1cc(NC(=O)CCC(=O)N(c2ccccc2)C(C(=O)NC2CCCC2)c2ccncc2)no1 (stereo not given) 3.62%, CN1CCN(c2ccc(S(=O)(=O)N3CCOCC3)cc2NC(=O)CCc2ccccc2)CC1 4%, NS(=O)(=O)c1ccc(NC(=O)COC(=O)c2c3c(nc4ccccc24)/C(=C\c2ccc4c(c2)OCO4)CCC3)cc1 -1.8%, CCc1nc2sc3c(Cl)ncnc3c2c2c1CCCC2 6.87%, Cc1cccc(NC(=O)c2ccc([N+](=O)[O-])o2)c1 0.75%, CC(=O)c1cccc(-n2nnnc2SCC(=O)NNC(=O)C2CCCCC2)c1 -0.28%, Cc1nn(Cc2ccccc2)c2c1C(c1ccccc1)C(C#N)=C(N)O2 (stereo not given) 10.6%, O=C(N/N=C/c1sc(N2CCCCC2)nc1-c1cccs1)c1cccnc1 -2.01%, Cc1cc(C(C)(C)C)cc(C)c1N 7.52%, O=C(CN1CCN(c2ccc(O)cc2)CC1)Nc1cc(S(=O)(=O)N2CCOCC2)ccc1Cl 6.43%, COc1ccc([N+](=O)[O-])cc1N(CC(O)CN(CC(C)C)CC(C)C)S(=O)(=O)c1ccc(C)cc1 (stereo not given) -15%, Cc1ccc(Cn2c(SCC(=O)N/N=C/c3ccccc3OCC(=O)O)nc3ccccc32)cc1 -13.9%, N=c1c2c3c(sc2ncn1N)CCCC3 5.38%, O=C(CSC1=Nc2ccccc2C2=NC(CC(=O)NCc3ccco3)C(=O)N12)NCc1ccco1 (stereo not given) 2.33%, CCOc1cc(/C=N/O)cc(Br)c1OC 7.25%, CCN(c1ccccc1)S(=O)(=O)c1ccc(NC(=O)C(C)(C)C)cc1 0.99%, Nn1c(SCC(=O)Nc2nccs2)nncc1=O 3.78%, COc1ccc(CC(=O)NCC(=O)N/N=C/c2cc(Br)ccc2OC)cc1 -3.65%, CC(C)CNC(=O)/C=C/C(=O)O 1.63% and 0.6%, Cc1ccc(/C=N/NC(=O)COc2ccccc2-c2ccccc2)cc1 -5.12%, CC1CCC(NC(=O)C2c3ccccc3C(=O)N2Cc2ccc3c(c2)OCO3)CC1 (stereo not given) -6.03%, C=CCn1c(N)c(S(=O)(=O)c2cccs2)c2nc3ccccc3nc21 6.58%, COc1ccc(CCNS(=O)(=O)c2ccc(Cl)s2)cc1OC -7.85%, CN(C)c1ccc(/C=C/C(=O)c2ccc(O)cc2)cc1[N+](=O)[O-] 0.06%, COC(=O)c1scc(C)c1NC(=O)CSc1ccc(Cl)cc1 -1.74%, CN(CC(=O)NCCc1ccccc1)S(=O)(=O)c1cnc[nH]1 -2.11%, N#Cc1ccsc1NC(=O)CN1CCN(S(=O)(=O)c2cc(Cl)ccc2Cl)CC1 1.72%, CCSc1nc(-c2ccc(OC)cc2)cc(-c2ccc(OC)cc2)c1C#N 0.73%, O=C(c1cccc(S(=O)(=O)N2CCOCC2)c1)N1CCOCC1 0.28%, CN1C(=O)/C(=C\c2cc(Br)cs2)c2ccccc21 7.61%, CC(NCc1ccccc1OC1CCCC1)c1ccccc1 (stereo not given) 2.88%, COc1ccccc1-n1c(SCC(=O)O)nc2sc3c(c2c1=O)CCC3 -1.29%, Cc1ccc(C(C[N+](=O)[O-])c2c(C)cc3ccccn23)cc1 (stereo not given) -4.06%, CCC1C=C(c2ccccc2)C=CN=C1N(CC)CC (stereo not given) -5.24%, C#CCOCCOCCOCCNc1nc(N2CCN(C(=O)[C@H](Cc3ccc(O)cc3)n3cc(C(N)CC(C)C)nn3)CC2)nc(N2CCN(C(=O)[C@H](CCC(=O)O)n3cc(C(N)[C@H](C)CC)nn3)CC2)n1 (stereo not given in full) -3.1%, CCc1ccccc1NC(=O)CN(c1ccc(OC)cc1OC)S(=O)(=O)c1ccccc1[N+](=O)[O-] 0.37%, Cc1cc(C)c(C#N)c(N2CCC(C(N)=O)CC2)n1 3.21%, Cc1cccc2cc(CN(Cc3nnnn3Cc3ccccc3)C3CCCC3)c(=O)[nH]c12 1.15%, N#CC1=C(N)Oc2n[nH]c(CSc3ccccc3)c2C12C(=O)Nc1ccccc12 (stereo not given) 7.12%, CC(NC(=S)Nc1ccc(S(N)(=O)=O)cc1)c1ccc2c(c1)OCO2 (stereo not given) 0.42%, CCOc1c(CNCc2ccc(C(=O)O)cc2)cccc1OC 3.61%, C/C(=N/NC(=S)Nc1ccccc1)c1ccc2c(c1)OCO2 2.26%, COCC(C)OC(=O)c1c(N)n(CCCN2CCOCC2)c2nc3ccccc3nc12 (stereo not given) 4.25%, CCN(c1ccccc1)S(=O)(=O)c1ccc2[nH]c(=O)[nH]c2c1 5.66%, CC(C)/C=N/NC(=O)c1cc(Br)ccc1O -3.39%, COc1cccc(NC(=S)C(C#N)=C2N(C)c3ccccc3N2C)c1 4.23%, Nc1ccccc1Sc1ccc(C(F)(F)F)cc1[N+](=O)[O-] -3.21%
